Screens deposited in PubChem BioAssay by National Center for Advancing Translational Sciences (NCATS).
mIDH1 inhibitor = blocks human mutant IDH1 R132H enzyme; AID 602179; IDH1-R132H enzyme, NADPH consumption, diaphorase/resazurin fluorescence; Potency, µM (series often up to 76.6 µM), for inactives: top-dose activity change, negative = inhibition, hits mostly inhibitors; O75874; hit rate 0.093% among 390,000; note: nearly all actives have a fitted effect of over 65% in size
Target sequence (O75874 whole entry R132H, stated change not applied): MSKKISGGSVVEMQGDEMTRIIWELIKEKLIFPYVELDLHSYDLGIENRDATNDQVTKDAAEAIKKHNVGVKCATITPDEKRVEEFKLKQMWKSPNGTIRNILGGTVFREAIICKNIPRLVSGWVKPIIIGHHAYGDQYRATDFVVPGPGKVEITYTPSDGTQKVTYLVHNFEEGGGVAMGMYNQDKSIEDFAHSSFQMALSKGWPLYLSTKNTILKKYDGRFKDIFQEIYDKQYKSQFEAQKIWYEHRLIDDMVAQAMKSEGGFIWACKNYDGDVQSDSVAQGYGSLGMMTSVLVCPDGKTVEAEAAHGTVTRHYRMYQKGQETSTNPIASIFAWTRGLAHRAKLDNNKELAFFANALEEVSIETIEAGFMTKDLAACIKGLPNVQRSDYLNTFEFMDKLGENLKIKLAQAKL
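IDH1-R132H (0.5 ug/mL dispensed) in pH 7.5 Tris buffer was preincubated 30 min with compound, then given a substrate mix of 0.016 mM NADPH and 2 mM alpha-KG for 80 min at room temperature; remaining NADPH was read by diaphorase/resazurin fluorescence.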
VDR inh = blocks the human vitamin D receptor; VDR-SRC2-3 peptide fluorescence polarization, 2 h; Potency, µM, for the others: max response, negative = inhibition, most hits filed as inhibitors; hit rate 0.93% among 400,000
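The screen uses fluorescence polarization to detect compounds that interfere with recruitment of the SRC2-3 coactivator peptide to VDR; plates are read after 2 h at room temperature.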
Sfp inh = inhibitors of Bacillus subtilis Sfp phosphopantetheinyl transferase; Biochemical Sfp PPTase activity, qHTS; hit rate 3.5% among 310,000; AID 1490; Potency, µM, for inactives: largest response in the series, negative = inhibition, actives largely listed as inhibitors; Q9F4F7;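 note: the enzyme is Sfp with the accession as filed and its product quenches rhodamine fluorescence; 0% = enzyme reaction without inhibitor and -100% = no enzyme wells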
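Compounds were incubated with enzyme (final 15 nM) for 15 min at room temperature before substrate addition started the reaction. Fluorescence at 525 nm excitation, 598 nm emission was recorded immediately and after 30 minutes.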
rTrxR1 inhibitor = inhibitors of rat thioredoxin reductase 1; recombinant rTrxR1, NADPH fluorescence consumption, selenite substrate; O89049; hit rate 1% among 390,000; AID 588453; Potency, µM (series often up to 114 µM), for inactives: at the highest dose activity change, negative = inhibition, actives largely listed as inhibitors; note: nearly all actives have a fitted effect of over 65% in size
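Rat TrxR1 (90 nM in the dispensed reagent) was pre-reduced with 400 uM NADPH for 5 min at room temperature, then incubated with compound for 15 min. After 400 uM selenite was added, NADPH fluorescence (Ex 340/Em 450 nm) was followed for 8 min.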
PLK1 PBD block = inhibitors of human PLK1 polo-box domain binding; P53350; Plk1 PBD binding of FITC phosphopeptide, fluorescence polarization; Potency, µM, inactives show max response, negative = inhibition, hits mostly inhibitors; hit rate 2.8% among 360,000; AID 720504; note: series mostly up to about 57 µM; nearly all actives have a fitted effect of over 65% in size
TrxR1 substrate = rat thioredoxin reductase 1 substrate activity | purified TrxR1 substrate turnover, NADPH consumption readout | AID 588456 | hit rate 0.01% among 390,000 | Potency, µM (highest dose often 114 µM), inactives show at the top dose activity change, negative = substrate turnover | O89049; note: nearly all actives have a fitted effect of over 50% in size
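Rat TrxR1, dispensed at 90 nM, was prereduced with 400 uM NADPH (final) for 5 min at ~22 deg C, then incubated with compound 15 min before 400 uM selenite. A first-read NADPH fluorescence drop versus no-compound background flagged substrates.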
An asterisk follows results filed as active; ? = inconclusive; · = not tested or not shown; [ ] = another dose, or the depositor's remark. A selection: hits, their analogues and other compounds. The true share with any hit is near 5.2%. Calls come from the whole dose curve; as a rule, active = well fitted curve in the direction sought with a large enough effect; inconclusive = small, poorly fitted or top-dose-only effect, or another doubt; inactive = no such curve, though single readings can be large; an effect the other way counts as inactive or inconclusive. Unless noted, % is set by controls: 0 for no effect and ±100 for the full control effect; potency is the fitted concentration of half-maximal effect.

SMILES	mIDH1 inhibitor	VDR inh	Sfp inh	rTrxR1 inhibitor	PLK1 PBD block	TrxR1 substrate
COc1cccc2c1OC1(C)CC2NC(=O)N1c1cccc(C(=O)Nc2ccc3c(c2)OCCO3)c1 (stereo not drawn)	0.6%	5.4%	4.5%	?	29.9µM*	-16.0%
O=C(Nc1ccccc1C(=O)O)c1cccc(NS(=O)(=O)c2ccc(Br)cc2)c1	-7.1%	?	15.9%	19.8%	42.3µM*	-2.1%
Cc1cc(NS(=O)(=O)c2ccc(NC(=S)NC(=O)c3ccccc3)cc2)no1	2.0%	-10.6%	-7.0%	44.7µM*	-8.9%	-18.8%
Cc1ccc(NCC(=O)c2ccc([N+](=O)[O-])cc2)cc1	1.1%	?	20µM*	17.6%[57.1 µM]	-12.4%	-0.5%
O=C(NCc1n[nH]c(=S)n1-c1ccc(Cl)c(Cl)c1)c1ccco1	-0.9%	0.7%	-12.5%	-20.9%	-19.0%	-0.9%
CC(C)c1cc(NC(=O)C(C)(C)C)cc(C(C)C)c1O	-2.2%	-5.5%	2.1%	20.3%[57.1 µM]	-23.1%	11.9%[57.1 µM]
CC(C)NC(=O)c1ccccc1NC(=O)C1COc2ccccc2O1 (stereo not drawn)	2.4%	?	18.6%	1.6%	26.7µM*	1.7%
Cc1cc(OC(C)C(=O)NCc2cccnc2)c2c(C)cc(=O)oc2c1 (stereo not drawn)	3.1%	-15.9%	12.4%	18.0%[57.1 µM]	26.7µM*	34.2%[57.1 µM]
Nc1cccc(N2C(=O)c3cccc4c(N)ccc(c34)C2=O)c1	7.9%	-0.6%	-2.0%	21.3%	10.6µM*	-3.7%
Nc1[nH]c(C(=O)c2ccccc2)c(-c2c(F)cccc2F)c1C(=O)c1ccc(Cl)c(Cl)c1	·	·	·	·	-11.5%	·
Cc1ccc(OCCSc2nnc(-c3cccs3)o2)cc1Cl	11.0%	-7.7%	·	4.3%	·	-1.8%
O=c1c2ccccc2nnn1CSc1nnc(-c2cccs2)n1Cc1ccccc1	-3.1%	-18.0%	10.3%	-0.6%	29.9µM*	-7.0%
CCOC(=O)C(Cc1ccc(NC(=O)/C(=C/c2ccc(OC(C)=O)cc2)NC(C)=O)cc1)N1C(=O)c2ccccc2C1=O (stereo not drawn)	6.5%	7.8%	4.4%	-22.2%	26.7µM*	-9.0%
COc1ccc2oc(=O)c(C(=O)Nc3ccc(C(=O)O)cc3)cc2c1	·	3.0%	·	5.2%	·	7.1%
Cc1oc2ncn(C)c(=O)c2c1C(=O)NCCCN(Cc1ccccc1)C(C)C	5.4%	18.9%	·	5.9%	·	1.6%
O=C(NC1CCCC1)C(c1ccncc1)N(C(=O)c1ccco1)c1ccccc1 (stereo not drawn)	21.9%	-1.7%	6.7%	16.1%	-4.7%	0.9%
NNC(=O)c1sc2nc(N3CCOCC3)c3c(c2c1N)CCCC3	15.6%	3.7%	7.9%	4.5%	5.7%	30.2%
O=C(O)c1ccc(N2C(=O)CC(SC(=NCc3ccc4c(c3)OCO4)Nc3ccc(F)cc3)C2=O)cc1 (stereo not drawn)	-3.0%	9.0%	-2.5%	25.0%[57.1 µM]	?	-18.3%[57.1 µM]
Cc1cccc(NC(=S)N2CCN(Cc3ccccc3)CC2)c1C	-2.8%	-5.3%	17.1%	-22.1%	-3.0%	-7.1%
O=C(Nc1ccccc1N1CCN(C(=O)c2ccc(Cl)cc2)CC1)c1cc2ccccc2o1	2.5%	-12.1%	11.4%	11.0%	29.9µM*	12.0%
Cc1ccc(/C=C/C(=O)OCC(=O)NCCN2C(=O)CSC2=O)cc1	-3.4%	24.5%	-7.7%	20.1%[57.1 µM]	-17.0%	8.4%[57.1 µM]
COc1ccccc1Nc1nn2c(=O)c3ccc(C(=O)NCCC4=CCCCC4)cc3nc2s1	-11.5%	12.0%	·	16.2%	·	2.5%
COCCn1c(=O)c(CCc2ccccc2)nc2cnc(Oc3ccccc3)nc21	·	0.6%	12.7%	·	·	·
COc1ccc(N2CCN(C(=O)c3ccc(N(C)S(=O)(=O)c4ccc(C)cc4)cc3)CC2)cc1	-1.2%	-6.4%	1.3%	10.3%[57.1 µM]	-9.4%	-6.1%
COC(=O)C1=C(CCc2ccccc2)NC(=O)NC1c1ccc(Cl)cc1 (stereo not drawn)	-4.4%	-19.2%	·	13.4%[57.1 µM]	-20.1%	4.2%[57.1 µM]
SMILES	mIDH1 inhibitor	VDR inh	Sfp inh	rTrxR1 inhibitor	PLK1 PBD block	TrxR1 substrate
CC1=C(C(=O)N(C(C)C)C(C)C)CC(CC(=O)NC2CCCCC2)C(=O)N1Cc1ccc(F)cc1 (stereo not drawn)	·	·	·	·	0.9%	·
Nc1ccc(C(=O)Nc2cccc3ncccc23)cc1	5.1%	-0.2%	9.4%	-2.4%	-1.5%	-5.7%
CCN(CC)S(=O)(=O)c1ccc(C(=O)/C=C/c2ccc(-c3ccc([N+](=O)[O-])cc3)o2)cc1	-0.3%	?	79.4µM*	-19.7%	-29.6%	-1.8%
Nc1nonc1-n1nnc(C(=O)N/N=C/c2cccc(F)c2)c1CN1CCCC1	5.1%	-10.9%	·	10.8%	-9.6%	4.6%
O=C(Nc1nc2ccccc2[nH]1)c1cccc([N+](=O)[O-])c1	-4.0%	-6.9%	29.6%	4.4%[57.1 µM]	-18.1%	-5.4%[57.1 µM]
CC1OC(CC(=O)O)CC2=C1C(=O)c1c(O)cccc1C2=O (stereo not drawn)	12.1%	10µM*	·	-112.1%[57.1 µM]	2.38µM*	-94.3%[57.1 µM]
Fc1ccccc1N1CCN(C(c2cccs2)c2nnnn2CCc2ccccc2)CC1 (stereo not drawn)	1.7%	2.4%	6.4%	13.9%	-20.3%	2.6%
O=C(NN1C(=O)C2C3C=CC(O3)C2C1=O)c1cccc(Br)c1 (stereo not drawn)	1.1%	16.1%	39.8µM*	-21.4%[57.1 µM]	-12.5%	9.8%[57.1 µM]
CCc1n[nH]c(=S)n1/N=C/c1cccc2ccccc12	9.1%	-16.8%	-16.7%	6.7%[57.1 µM]	-21.2%	9.9%[2.29 µM]
CCOC(=O)CSc1nc(-c2ccc(OC)cc2)ns1	4.3%	-8.3%	22.4µM*	-2.4%[57.1 µM]	10.6µM*	-14.0%
Cc1cccc(COc2ccc(/C=N/NC(=O)c3nnn(-c4nonc4N)c3C)cc2)c1	7.8%	?	29.3%	17.8%[57.1 µM]	21.2µM*	-1.4%[57.1 µM]
O=C(/C=C/c1ccccc1O)c1ccccc1	3.1%	28.2µM*	·	-5.7%[2.29 µM]	-24.1%	-4.3%[2.29 µM]
CC(C)Sc1ccc(C(=O)Nc2ccc(F)cc2F)cn1	8.5%	-4.0%	22.4%	19.4%[57.1 µM]	18.9µM*	-4.5%
COc1ccc(N2C(=O)CC(N3CCN(c4ccc(S(C)(=O)=O)cc4)CC3)C2=O)cc1 (stereo not drawn)	-5.7%	-8.5%	15.0%	15.8µM*	-12.1%	8.8%
CCN(CCC(=O)Nc1cc(OC)cc(OC)c1)Cc1ccccc1	1.9%	-3.9%	44.7µM*	3.3%	-1.0%	-0.7%
CNc1ccc(C=O)cc1Br	·	·	·	2.2%	·	-7.7%
Cn1c(=O)c2c(=O)cc(NNC(=O)CC#N)[nH]c2n(C)c1=O	-7.6%	-25.7%	9.2%	17.4%	29.9µM*	-2.4%
CCOC(=O)N1CCN(CC(O)COCC2=CCC3CC2C3(C)C)CC1 (stereo not drawn)	10.1%	-6.0%	79.4µM*	7.8%[57.1 µM]	-9.1%	-6.9%[57.1 µM]
CCOc1cc(/C=C2/SC(=S)NC2=O)ccc1OC(=O)c1ccco1	-12.9%	-3.4%	39.8µM*	-6.2%	21.2µM*	-4.9%
CC[C@H](C)[C@H](NC(=O)[C@H](C)NC(=O)CNC(=O)[C@H](CCCCN)NC(=O)[C@H](CC(N)=O)NC(=O)[C@H](CO)NC(=O)CN)C(=O)N[C@H](C(=O)NCC(=O)N[C@@H](CC(C)C)C(=O)N[C@@H](CCSC)C(=O)O)[C@@H](C)CC	·	-1.2%	2.5%	·	·	·
COc1cccc(/C=C2\SC(=S)N(C(Cc3ccccc3)C(=O)O)C2=O)c1 (stereo not drawn)	-5.8%	?	-16.6%	0.2%	33.6µM*	-10.0%
O=C1CC(c2ccco2)CC2=C1C(c1ccccc1)n1nc(C(F)(F)F)nc1N2 (stereo not drawn)	-0.6%	-15.9%	10µM*	3.4%[57.1 µM]	-4.4%	8.6%[57.1 µM]
